The values below come from paper PMC8384837, “Expanding the binding specificity for RNA recognition by a PUF domain”.

Common to all, as to assay: yeast three-hybrid, YBZ-1, SC-Leu-His + 0.5 mM 3-AT, 4 days
Details in all cases: tags: N-Gal4 AD-HA kept; label: inside an RPR1-promoter hybrid RNA with tandem MS2 sites; ssRNA

The target of one assay is PUM1 PUF domain R5-IYM (Homo sapiens, UniProt Q14671 828-1176, C1007I;R1008Y;Q1011M). The method, boiled down:
(§1)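 A centromeric plasmid in strain YBZ-1 co-expressed Pumilio-1 PUF domain libraries, randomized at the three base-contacting residues of each repeat, with matching RNA elements; the strain carries a LexA–MS2 coat fusion and a HIS3 reporter. After four days on SC-Leu (input) or SC-Leu-His + 0.5 mM 3-AT (selection), the repeat regions were PCR-amplified and Illumina-sequenced. The interaction score is the log change in variant frequency from input to selection, using log2 and a pseudocount of 1 where absent.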

Another assay has as its target T1, PUM1 PUF domain R6-SHR (Homo sapiens, UniProt Q14671 828-1176, N1043S;Y1044H;Q1047R).
T1 sequence: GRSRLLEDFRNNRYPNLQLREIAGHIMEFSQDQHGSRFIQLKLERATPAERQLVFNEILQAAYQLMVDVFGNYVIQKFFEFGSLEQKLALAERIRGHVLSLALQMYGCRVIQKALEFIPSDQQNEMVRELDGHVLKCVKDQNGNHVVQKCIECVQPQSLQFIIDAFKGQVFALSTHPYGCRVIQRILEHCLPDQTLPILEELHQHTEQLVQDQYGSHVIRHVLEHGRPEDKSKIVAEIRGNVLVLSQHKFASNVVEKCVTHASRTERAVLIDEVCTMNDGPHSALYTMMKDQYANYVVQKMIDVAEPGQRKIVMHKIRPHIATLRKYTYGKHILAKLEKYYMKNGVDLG
Put shortly:
as §1

For the next assay, the target named is PUM1 PUF domain R3-VRG (Homo sapiens, UniProt Q14671 828-1176, C935V;Q939G). Put shortly: as §1
The next assay deals with PUM1 PUF domain R3-DFV (Homo sapiens, UniProt Q14671 828-1176, C935D;R936F;Q939V). The method, boiled down:
as §1

In the next assay the target is PUM1 PUF domain R3-SCY (Homo sapiens, UniProt Q14671 828-1176, C935S;R936C;Q939Y). Put shortly: as §1
The target of a further assay is T2, PUM1 PUF domain R6-DYQ (Homo sapiens, UniProt Q14671 828-1176, N1043D).
T2 sequence: T1 sequence with S216D, H217Y, R220Q
Put shortly: as §1

In another assay the target is T3, PUM1 PUF domain R6-VYR (Homo sapiens, UniProt Q14671 828-1176, N1043V;Q1047R).
T3 sequence: T1 sequence with S216V, H217Y
The method, boiled down: as §1

The target of another assay is PUM1 PUF domain R8-RRN (Homo sapiens, UniProt Q14671 828-1176, N1122R;Y1123R;Q1126N). Put shortly:
as §1

The next assay deals with PUM1 PUF domain R4-CMV (Homo sapiens, UniProt Q14671 828-1176, N971C;H972M;Q975V). Put shortly:
as §1

A further assay has as its target PUM1 PUF domain R5-VHL (Homo sapiens, UniProt Q14671 828-1176, C1007V;R1008H;Q1011L). The method, boiled down: as §1
In a further assay the target is PUM1 PUF domain R5-GFM (Homo sapiens, UniProt Q14671 828-1176, C1007G;R1008F;Q1011M). The method, boiled down:
as §1

The target of a further assay is PUM1 PUF domain R4-GNV (Homo sapiens, UniProt Q14671 828-1176, N971G;H972N;Q975V). The method, boiled down: as §1
PUM1 PUF domain R4-GNV, sequence (Q14671 828-1176 N971G/H972N/Q975V): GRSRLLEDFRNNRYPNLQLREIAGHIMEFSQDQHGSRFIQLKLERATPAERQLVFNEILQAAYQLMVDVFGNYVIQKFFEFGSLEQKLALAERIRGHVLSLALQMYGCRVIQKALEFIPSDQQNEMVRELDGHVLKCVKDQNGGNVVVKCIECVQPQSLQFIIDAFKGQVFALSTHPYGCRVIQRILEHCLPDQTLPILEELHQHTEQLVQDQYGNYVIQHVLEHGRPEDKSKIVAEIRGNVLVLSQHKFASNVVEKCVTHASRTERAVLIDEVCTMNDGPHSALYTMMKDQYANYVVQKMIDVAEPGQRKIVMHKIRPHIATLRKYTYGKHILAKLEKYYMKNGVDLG
The target of the next assay is PUM1 PUF domain R4-QGG (Homo sapiens, UniProt Q14671 828-1176, N971Q;H972G;Q975G). The method, boiled down:
as §1

The target of the next assay is PUM1 PUF domain R5-RGC (Homo sapiens, UniProt Q14671 828-1176, C1007R;R1008G;Q1011C). The method, boiled down: as §1
For the next assay, the target named is PUM1 PUF domain R5-RSP (Homo sapiens, UniProt Q14671 828-1176, C1007R;R1008S;Q1011P). Put shortly:
as §1

The target of the next assay is PUM1 PUF domain R3-FRW (Homo sapiens, UniProt Q14671 828-1176, C935F;Q939W). Put shortly:
as §1

A further assay deals with PUM1 PUF domain R7-GNR (Homo sapiens, UniProt Q14671 828-1176, S1079G;E1083R). The method, boiled down:
as §1

The target of a further assay is PUM1 PUF domain R1-RRS (Homo sapiens, UniProt Q14671 828-1176, S863R;Q867S). Put shortly: as §1
PUM1 PUF domain R1-RRS, sequence (Q14671 828-1176 S863R/Q867S): as the sequence (Q14671 828-1176 N971G/H972N/Q975V) above, with S36R, Q40S, G144N, N145H, V148Q counted along it
The next assay concerns the target PUM1 PUF domain R1-KSL (Homo sapiens, UniProt Q14671 828-1176, S863K;R864S;Q867L). The method, boiled down: as §1
Another assay concerns the target PUM1 PUF domain R3-QPS (Homo sapiens, UniProt Q14671 828-1176, C935Q;R936P;Q939S). The method, boiled down: as §1

Numbering of substitutions follows the chain as printed.

PUM1 PUF domain R4-CMV, sequence (Q14671 828-1176 N971C/H972M/Q975V): as the sequence (Q14671 828-1176 N971G/H972N/Q975V) above, with G144C, N145M counted along it
PUM1 PUF domain R4-QGG, sequence (Q14671 828-1176 N971Q/H972G/Q975G): as the sequence (Q14671 828-1176 N971G/H972N/Q975V) above, with G144Q, N145G, V148G counted along it
PUM1 PUF domain R5-GFM, sequence (Q14671 828-1176 C1007G/R1008F/Q1011M): as the sequence (Q14671 828-1176 N971G/H972N/Q975V) above, with G144N, N145H, V148Q, C180G, R181F, Q184M counted along it
PUM1 PUF domain R3-QPS, sequence (Q14671 828-1176 C935Q/R936P/Q939S): as the sequence (Q14671 828-1176 N971G/H972N/Q975V) above, with C108Q, R109P, Q112S, G144N, N145H, V148Q counted along it
PUM1 PUF domain R5-VHL, sequence (Q14671 828-1176 C1007V/R1008H/Q1011L): as the sequence (Q14671 828-1176 N971G/H972N/Q975V) above, with G144N, N145H, V148Q, C180V, R181H, Q184L counted along it
PUM1 PUF domain R8-RRN, sequence (Q14671 828-1176 N1122R/Y1123R/Q1126N): as the sequence (Q14671 828-1176 N971G/H972N/Q975V) above, with G144N, N145H, V148Q, N295R, Y296R, Q299N counted along it
PUM1 PUF domain R3-FRW, sequence (Q14671 828-1176 C935F/Q939W): as the sequence (Q14671 828-1176 N971G/H972N/Q975V) above, with C108F, Q112W, G144N, N145H, V148Q counted along it
PUM1 PUF domain R1-KSL, sequence (Q14671 828-1176 S863K/R864S/Q867L): as the sequence (Q14671 828-1176 N971G/H972N/Q975V) above, with S36K, R37S, Q40L, G144N, N145H, V148Q counted along it

As to “GGCUAGAACUAGUGGAUCCCCCGGCGCCCGGCGGCUCGAGCCCGGGUAAGUGUAAAUAGUCUGCAUGCCGCCGGGCGCCAUGCCUGCAGGUCGACUCUAGAAAACAUG”, the binding signal with PUM1 PUF domain R5-IYM was 3.85 log2 enrichment (interaction score); with PUM1 PUF domain R6-SHR it was 4.81 log2 enrichment (interaction score); with PUM1 PUF domain R3-VRG, 3.39 log2 enrichment (interaction score); with PUM1 PUF domain R3-DFV, 5.54 log2 enrichment (interaction score); in the assay with PUM1 PUF domain R3-SCY, 3.56 log2 enrichment (interaction score); in the assay with PUM1 PUF domain R6-DYQ, 6.54 log2 enrichment (interaction score). In addition, the binding signal with PUM1 PUF domain R6-VYR is 2.97 log2 enrichment (interaction score); with PUM1 PUF domain R8-RRN, 2.81 log2 enrichment (interaction score); with PUM1 PUF domain R4-CMV, 2.52 log2 enrichment (interaction score); with PUM1 PUF domain R5-VHL it was 2.67 log2 enrichment (interaction score); with PUM1 PUF domain R5-GFM, 2.5 log2 enrichment (interaction score).

Regarding “GGCUAGAACUAGUGGAUCCCCCGGCGCCCGGCGGCUCGAGCCCGGGUAAGUGUAUAUAGUCUGCAUGCCGCCGGGCGCCAUGCCUGCAGGUCGACUCUAGAAAACAUG”, the binding signal with PUM1 PUF domain R4-GNV was 2.92 log2 enrichment (interaction score); with PUM1 PUF domain R4-CMV, 3.68 log2 enrichment (interaction score); with PUM1 PUF domain R4-QGG, 2.98 log2 enrichment (interaction score).

For “GGCUAGAACUAGUGGAUCCCCCGGCGCCCGGCGGCUCGAGCCCGGGUAAGUGUCAAUAGUCUGCAUGCCGCCGGGCGCCAUGCCUGCAGGUCGACUCUAGAAAACAUG”, the binding signal was 1.32 log2 enrichment (interaction score) in the assay with PUM1 PUF domain R5-RGC and 2.36 log2 enrichment (interaction score) with PUM1 PUF domain R5-RSP.

Regarding “GGCUAGAACUAGUGGAUCCCCCGGCGCCCGGCGGCUCGAGCCCGGGUAAGUGUUAAUAGUCUGCAUGCCGCCGGGCGCCAUGCCUGCAGGUCGACUCUAGAAAACAUG”, the binding signal with PUM1 PUF domain R5-RGC is 3.22 log2 enrichment (interaction score); with PUM1 PUF domain R5-RSP, 1.1 log2 enrichment (interaction score).

As for “GGCUAGAACUAGUGGAUCCCCCGGCGCCCGGCGGCUCGAGCCCGGGUAAGUGAAAAUAGUCUGCAUGCCGCCGGGCGCCAUGCCUGCAGGUCGACUCUAGAAAACAUG”, the binding signal with PUM1 PUF domain R6-VYR was 6.09 log2 enrichment (interaction score).

In the case of “GGCUAGAACUAGUGGAUCCCCCGGCGCCCGGCGGCUCGAGCCCGGGUAAGUGUAAGUAGUCUGCAUGCCGCCGGGCGCCAUGCCUGCAGGUCGACUCUAGAAAACAUG”, the binding signal with PUM1 PUF domain R3-VRG was 0.46 log2 enrichment (interaction score); in the assay with PUM1 PUF domain R3-FRW, 4.16 log2 enrichment (interaction score).

Consider “GGCUAGAACUAGUGGAUCCCCCGGCGCCCGGCGGCUCGAGCCCGGGUAAGUUUAAAUAGUCUGCAUGCCGCCGGGCGCCAUGCCUGCAGGUCGACUCUAGAAAACAUG”, for which the binding signal with PUM1 PUF domain R7-GNR was 2.05 log2 enrichment (interaction score).

As for “GGCUAGAACUAGUGGAUCCCCCGGCGCCCGGCGGCUCGAGCCCGGGUAAGUGUAAAUGGUCUGCAUGCCGCCGGGCGCCAUGCCUGCAGGUCGACUCUAGAAAACAUG”, the binding signal in the assay with PUM1 PUF domain R1-RRS is 2.51 log2 enrichment (interaction score).

With “GGCUAGAACUAGUGGAUCCCCCGGCGCCCGGCGGCUCGAGCCCGGGUAAGUGCAAAUAGUCUGCAUGCCGCCGGGCGCCAUGCCUGCAGGUCGACUCUAGAAAACAUG”, the binding signal in the assay with PUM1 PUF domain R6-SHR was 5.39 log2 enrichment (interaction score).

With “GGCUAGAACUAGUGGAUCCCCCGGCGCCCGGCGGCUCGAGCCCGGGUAAGUGUAAAUCGUCUGCAUGCCGCCGGGCGCCAUGCCUGCAGGUCGACUCUAGAAAACAUG”, the binding signal is 5.02 log2 enrichment (interaction score) with PUM1 PUF domain R1-RRS and 2.8 log2 enrichment (interaction score) with PUM1 PUF domain R1-KSL.

On to “GGCUAGAACUAGUGGAUCCCCCGGCGCCCGGCGGCUCGAGCCCGGGUAAGUGUAAUUAGUCUGCAUGCCGCCGGGCGCCAUGCCUGCAGGUCGACUCUAGAAAACAUG”, for which the binding signal with PUM1 PUF domain R3-QPS was 3.41 log2 enrichment (interaction score).

For “GGCUAGAACUAGUGGAUCCCCCGGCGCCCGGCGGCUCGAGCCCGGGUAAGUGUACAUAGUCUGCAUGCCGCCGGGCGCCAUGCCUGCAGGUCGACUCUAGAAAACAUG”, the binding signal with PUM1 PUF domain R4-GNV was 1.41 log2 enrichment (interaction score); with PUM1 PUF domain R4-CMV, 1.08 log2 enrichment (interaction score); with PUM1 PUF domain R4-QGG it was 1.65 log2 enrichment (interaction score).

Consider “GGCUAGAACUAGUGGAUCCCCCGGCGCCCGGCGGCUCGAGCCCGGGUAAGUGUGAAUAGUCUGCAUGCCGCCGGGCGCCAUGCCUGCAGGUCGACUCUAGAAAACAUG”, for which, in the assay with PUM1 PUF domain R5-GFM, the binding signal is 2.5 log2 enrichment (interaction score).

For the sequence “GGCUAGAACUAGUGGAUCCCCCGGCGCCCGGCGGCUCGAGCCCGGGUAAGUGUAAAUUGUCUGCAUGCCGCCGGGCGCCAUGCCUGCAGGUCGACUCUAGAAAACAUG”, in the assay with PUM1 PUF domain R1-RRS, the binding signal was 3.16 log2 enrichment (interaction score).
